High-throughput results from PubChem.
GPR151 ag: human GPR151 activation. Q8TDV0. PathHunter beta-arrestin GPR151 cells, luminescence. activation, % at 11.2 µM. hit rate 1% among 650,000. AID 1508602; in the data active means activation above about 4.9%;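 further: 0% = median of compound wells and 100% = cells with positive control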
Target sequence (Q8TDV0 whole entry, looked up): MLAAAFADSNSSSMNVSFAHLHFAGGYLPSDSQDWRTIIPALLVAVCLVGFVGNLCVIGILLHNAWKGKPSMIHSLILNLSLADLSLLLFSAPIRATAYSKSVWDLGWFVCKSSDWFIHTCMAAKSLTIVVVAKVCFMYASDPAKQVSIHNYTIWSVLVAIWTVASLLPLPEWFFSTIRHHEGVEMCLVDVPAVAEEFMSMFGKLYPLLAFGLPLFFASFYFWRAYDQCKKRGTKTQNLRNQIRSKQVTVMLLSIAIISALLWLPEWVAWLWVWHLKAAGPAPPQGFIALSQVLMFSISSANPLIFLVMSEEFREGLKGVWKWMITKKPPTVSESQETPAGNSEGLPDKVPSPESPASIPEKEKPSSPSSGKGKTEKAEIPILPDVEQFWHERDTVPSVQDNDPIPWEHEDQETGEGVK
FBW7 act: human FBW7 E3 ligase activation, primary screen; Q969H0; hit rate 0.13% among 650,000; normalized activity (activation), % at 26.1 µM; AlphaScreen FBW7–phospho-cyclin E peptide binding, activator screen; in the data active means normalized activity above about 1.9%;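 further: purified mutant Fbw7 with reduced substrate affinity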
MITF inh: blocks human microphthalmia-associated transcription factor. O75030. AID 1259374. AlphaScreen MITF homodimerization, bead proximity signal. inhibition, % at 2.6 µM. hit rate 0.91% among 650,000; in the data active means inhibition above about 50%;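 further: 0% = vehicle wells with protein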
TEAD-YAP inh: TEAD-YAP interaction inhibition | inhibition, % at 9.12 µM | AID 1259422 | hit rate 1.4% among 640,000 | HEK-TIYL cells, TEAD-Gal4/YAP UAS-luciferase luminescence; in the data active means inhibition above about 32%;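 further: 0% = median of test compound wells and 100% = reference inhibitor wells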
MITF inh conf: confirmation of human MITF inhibitors; shares compounds with MITF inh; AlphaScreen MITF homodimerization, biotin/His-MITF beads; inhibition, % at 2.6 µM; hit rate 16% among 4,700; AID 1259372;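 active means inhibition above a cutoff derived from the DMSO control wells, cut at about 28% in these data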;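 further: 0% = MITF dimer wells with DMSO only; inhibitors lower the bead chemiluminescence by keeping MITF from dimerizing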
AS interf ctr: AlphaScreen optical interference, counter-screen. hit rate 7.6% among 4,700. shares compounds with MITF inh. AID 1259376. inhibition, % at 2.6 µM. LysRS AlphaScreen counterscreen, signal interference, triplicate;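 active means inhibition above a cutoff derived from the DMSO control wells, cut at about 30% in these data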
An asterisk follows results filed as active. Only some compounds are listed: those with a hit (about 3.5% of all), similar ones and a draw of the others.

What do the screens show for `Cc1ccccc1C1Nc2cc(Cl)c(S(N)(=O)=O)cc2S(=O)(=O)N1` (stereo unspecified)?
GPR151 ag: 0; FBW7 act: 0; MITF inh: 5; TEAD-YAP inh: 4

How did N#C/C(=C\c1c(F)cccc1Cl)C(=O)NCC1CCCO1 (stereo unspecified) do in these assays?
GPR151 ag: -1; FBW7 act: 0; MITF inh: 9; TEAD-YAP inh: -11

Results for CCc1ccc(CN(C)CCc2ccccn2)cc1 ?
GPR151 ag: -1; FBW7 act: 1; MITF inh: 89*; TEAD-YAP inh: -7; MITF inh conf: -6; AS interf ctr: 2

How did CCOc1cc(OCC)nc(/C=C/c2ccc([N+](=O)[O-])o2)n1 do in these assays?
GPR151 ag: -1; FBW7 act: 0; MITF inh: 2; TEAD-YAP inh: 4

How did O=C(Nc1ccc2oc(-c3cccc(I)c3)nc2c1)c1ccc([N+](=O)[O-])o1 do in these assays?
GPR151 ag: -1; FBW7 act: 0; MITF inh: 12; TEAD-YAP inh: 10

How did COc1cccc(-n2nnc3c(SCc4cccnc4)ncnc32)c1 do in these assays?
GPR151 ag: -5; FBW7 act: 0; MITF inh: -13; TEAD-YAP inh: -12

What do the screens show for `O=C(c1ccncc1)N1CCN(Cc2ccccc2C(F)(F)F)CC1`?
GPR151 ag: 0; FBW7 act: 0; MITF inh: 69*; TEAD-YAP inh: 0; MITF inh conf: -12; AS interf ctr: -5

Results for CC(=O)Nc1ccc(-c2csc(NC(=O)COc3ccc(C(C)=O)cc3)n2)cc1 ?
GPR151 ag: 0; FBW7 act: 0; MITF inh: -5; TEAD-YAP inh: -3

Results for COc1ccc(C2(O)CSC3=C(C#N)C(c4cccc(Cl)c4)CC(=O)N32)cc1OC (stereo unspecified) ?
GPR151 ag: -1; FBW7 act: 0; MITF inh: -6; TEAD-YAP inh: -7

How did COc1ccc(/C=C/c2nc3ccccc3s2)cc1S(=O)(=O)N1CCOCC1 do in these assays?
GPR151 ag: 0; FBW7 act: 0; MITF inh: 6; TEAD-YAP inh: -9

How did Cc1ncc(CO)c(/C=N/NC(=O)c2ccc([N+](=O)[O-])cc2Cl)c1O do in these assays?
GPR151 ag: -1; FBW7 act: 0; MITF inh: 67*; TEAD-YAP inh: 10; MITF inh conf: 13; AS interf ctr: 96*

How did COc1cc(OC)cc(C(=O)N2CCN(C3CCN(Cc4ccccc4)CC3)CC2)c1 do in these assays?
GPR151 ag: -3; FBW7 act: 0; MITF inh: 59*; TEAD-YAP inh: 0; MITF inh conf: 1; AS interf ctr: -3

Results for Cc1ccc(-c2cnn3c(N4CCN(C)CC4)ccnc23)cc1 ?
GPR151 ag: 0; FBW7 act: 0; MITF inh: -12; TEAD-YAP inh: -52

Results for COc1ccccc1COCC(O)CNCCCN(C)C (stereo unspecified) ?
GPR151 ag: 0; FBW7 act: 0; MITF inh: 56*; TEAD-YAP inh: 5; MITF inh conf: -9; AS interf ctr: -6

What do the screens show for `Brc1cccc(-c2nnc(CN3CCc4ccccc4C3)o2)c1`?
GPR151 ag: 0; FBW7 act: 0; MITF inh: -4; TEAD-YAP inh: 9

What do the screens show for `COc1ccc(S(=O)(=O)N(CC(=O)NCc2ccco2)c2cccc(Cl)c2)cc1`?
GPR151 ag: 0; FBW7 act: 0; MITF inh: -8; TEAD-YAP inh: 9

What do the screens show for `O=C(CNCCC1=CCCCC1)Nc1ccccc1N1CCOCC1`?
GPR151 ag: -1; FBW7 act: 0; MITF inh: 77*; TEAD-YAP inh: 0; MITF inh conf: -15; AS interf ctr: 1

Results for Cc1onc(-c2ccccc2)c1C(=O)Nc1sc2c(c1C#N)CCC(C)C2 (stereo unspecified) ?
GPR151 ag: 0; FBW7 act: 0; MITF inh: 11; TEAD-YAP inh: 10

What do the screens show for `COc1cccc(CN2CCN(Cc3ccc(C)cc3)CC2)c1OC`?
GPR151 ag: 0; FBW7 act: 0; MITF inh: 76*; TEAD-YAP inh: -4; MITF inh conf: -1; AS interf ctr: -2

Results for CCOc1ccccc1CN1CCC(C(=O)NCCN2CCOCC2)CC1 ?
GPR151 ag: 0; FBW7 act: 0; MITF inh: 52*; TEAD-YAP inh: 1; MITF inh conf: 4; AS interf ctr: 16
